Measured values published in the supplement of paper PMC10981050.
Where “and” joins values, the source holds several entries; their conditions need not be identical. Equal entries are not always repeated. Structures can show the parent of a compound that is named as a salt.

What was measured:
Test in all cases: cell viability relative to vehicle control; higher = less cytotoxic
K562 = settings: 10 µM; SRSF2 genotype: SRSF2 wt/wt
Method in brief: (§1)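 After removal of identity-inconsistent compounds, the Selleck bioactive, kinase and epigenetic probe libraries were screened on CRISPR-edited mutant clones and isogenic wild-type clones of four leukaemia lines. Plates were 384-well, each well holding 2000 cells in 50 µL medium and receiving a single 10 µM acoustically dispensed dose. CellTiter-Glo luminescence was read 48 h later, after the supernatant was taken off. Genedata Screener was used to express viability as percent of the on-plate vehicle control.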

MARIMO = settings: 10 µM
Method in brief: as §1

MOLM14 = settings: 10 µM
Method in brief: as §1

OCI-AML2 = settings: 10 µM
Method in brief: as §1

| SMILES | cell viability (K562) | cell viability (MARIMO; SRSF2 genotype: SRSF2 P95H/wt) | cell viability (MARIMO; SRSF2 genotype: SRSF2 wt/wt) | cell viability (MOLM14; SRSF2 genotype: SRSF2 P95H/wt) | cell viability (MOLM14; SRSF2 genotype: SRSF2 wt/wt) | cell viability (OCI-AML2; SRSF2 genotype: P95H/wt) | cell viability (OCI-AML2; SRSF2 genotype: wt/wt) |
| --- | --- | --- | --- | --- | --- | --- | --- |
| COc1ccc(F)c(F)c1C(=O)c1cnc(NC2CCN(S(C)(=O)=O)CC2)nc1N | 54.3% | 11.3% | 12.1% | 1.28% | 0.27% | 3.74% | 15.6% |
| Cc1cnc(-c2cnc(NCCNc3ccc(C#N)cn3)nc2-c2ccc(Cl)cc2Cl)[nH]1 | 63.6% and 69.4% | 96.3% and 94.4% | 119% and 126% | 87.2% and 98.8% | 103% and 110% | 95.8% and 99.6% | 124% and 133% |
| O=C(O[C@@H]1O[C@@H]2COC(=O)c3cc(O)c(O)c(O)c3-c3c(cc(O)c(O)c3O)C(=O)O[C@H]([C@H]1O)[C@@H]2O)c1cc(O)c(O)c(O)c1 [Corilagin] | 81.5% | 86.9% | 81.3% | 86.4% | 82.2% | 103% | 96.2% |
| COc1cc([C@@H]2c3cc4c(cc3[C@@H](O[C@@H]3O[C@@H]5CO[C@@H](C)O[C@H]5[C@H](O)[C@H]3O)[C@H]3COC(=O)[C@H]23)OCO4)cc(OC)c1O [Etoposide (VP-16)] | 82% | 7.2% | 6.84% | 15.3% | 4.31% | 13% | 14.8% |
| O=C(CCCCCCNC(=O)c1cnc(N(c2ccccc2)c2ccccc2)nc1)NO | 52.1% | 17.6% | 35.3% | 2.73% | 2.08% | 0.54% | 1.52% |
| COc1cc2c[n+](C)c3c4cc5c(cc4ccc3c2cc1OC)OCO5 [Nitidine Chloride] | 46.1% | 38.6% | 34.6% | 0.55% | 0.7% | 0.61% | 0.76% |
| CC(Nc1nc(N2CCCC2)nc2ccccc12)c1ccccc1 (configuration not stated) [Importazole] | 29.2% | 46.3% | 64.7% | 51.2% | 48.2% | 51.8% | 58.2% |
| O=C(CCCCCCNC(=O)c1cnc(N(c2ccccc2)c2ccccc2Cl)nc1)NO [Citarinostat (ACY-241)] | 47.4% | 8.12% | 20.9% | 2.1% | 1.84% | 0.7% | 1.25% |
| O=C(O[C@@H]1Cc2c(O)cc(O)cc2O[C@H]1c1cc(O)c(O)c(O)c1)c1cc(O)c(O)c(O)c1 [Gallocatechin gallate] | 71% | 91.1% | 91.7% | 77.3% | 67.3% | 94.1% | 87.8% |
| CN(c1ncccc1CNc1nc(Nc2ccc3c(c2)CC(=O)N3)ncc1C(F)(F)F)S(C)(=O)=O | 27.9% and 21.1% | 10.2% and 11.6% | 3.77% and 4.68% | 0.98% and 1.3% | 0.43% and 0.45% | 1.6% and 2.15% | 13% and 13.3% |
| O=C(/C=C/c1ccc(O)c(O)c1/C=C/c1ccc(O)c(O)c1)O[C@H](Cc1ccc(O)c(O)c1)C(=O)O [Salvianolic acid A] | 70.5% | 86.4% | 94.7% | 73.7% | 62.1% | 98.2% | 95% |
| C[C@@H]1CCN(C(=O)CC#N)C[C@@H]1N(C)c1ncnc2[nH]ccc12 | 99.6% and 112% | 97.6% and 104% | 99.8% and 112% | 85.3% and 95.7% | 104% | 96.5% and 99.1% | 93.8% and 101% |
| CCN(C)S(=O)(=O)Nc1ccc(F)c(C(=O)c2c[nH]c3ncc(-c4cnc(C5CC5)nc4)cc23)c1F | 59.2% | 83.6% | 87.5% | 79.3% | 92.7% | 91.5% | 84.7% |
| COc1cc2ncnc(Nc3ccc(F)c(Cl)c3)c2cc1OCCCN1CCOCC1 [Gefitinib (ZD1839)] |  | 63.4% | 63.1% | 39.7% | 45.2% | 53.4% | 50.9% |
| COc1cc2nccc(Oc3ccc(NC(=O)Nc4ccc(F)cc4F)c(F)c3)c2cc1OC | 93.5% | 109% | 112% | 25.1% | 19.4% | 40.2% | 51.5% |
| O=c1cc(-c2ccc(O)c(O)c2O)oc2ccccc12 | 69.2% | 98.5% | 87.9% | 81.8% | 68.4% | 108% | 105% |
| COc1cc(O)cc(O)c1C(=O)C=Cc1ccccc1 [Cardamonin] | 77.8% | 54.5% | 70.9% | 33.1% | 74.1% | 52.6% | 51.2% |
| CCNC(=O)C#Cc1ccc2c(C(=Nc3ccc(CN(C)C)cc3)c3ccccc3)c(O)[nH]c2c1 | 53.4% | 26.7% | 25.1% | 4.97% | 7.91% | 11.9% | 17.2% |
| COc1cc2/c(=N/c3ccc(Br)cc3F)nc[nH]c2cc1OCC1CCN(C)CC1 [Vandetanib (ZD6474)] | 41% | 83% | 97.2% | 57.6% | 68.6% | 77.3% | 75.4% |

| SMILES | cell viability (K562) | cell viability (MARIMO; SRSF2 genotype: SRSF2 P95H/wt) | cell viability (MARIMO; SRSF2 genotype: SRSF2 wt/wt) | cell viability (MOLM14; SRSF2 genotype: SRSF2 P95H/wt) | cell viability (MOLM14; SRSF2 genotype: SRSF2 wt/wt) | cell viability (OCI-AML2; SRSF2 genotype: P95H/wt) | cell viability (OCI-AML2; SRSF2 genotype: wt/wt) |
| --- | --- | --- | --- | --- | --- | --- | --- |
| NC(CO)C(=O)NNCc1ccc(O)c(O)c1O (configuration not stated) [Benserazide HCl] | 80.2% | 103% | 95.5% | 85.3% | 71.6% | 94.2% | 99.5% |
| O=C1NC(=O)[C@@H](c2cn3c4c(cccc24)CCC3)[C@@H]1c1c[nH]c2ccccc12 [ARQ 197 (Tivantinib)] | 37% | 6.87% | 9.91% | 17.9% | 4.13% | 12.1% | 15.4% |
| Cn1cc(-c2ccc(F)c(C(F)(F)F)c2)nc1C1CCN(c2ncnc3[nH]ncc23)CC1 | 86% and 80.8% | 88.3% and 83.6% | 96.6% and 99.4% | 92.3% and 80.4% | 95.3% and 97.3% | 85.9% and 77.1% | 92.6% and 79.5% |
| NC(=O)c1cccc(-c2cc(Nc3ccc(OC(F)(F)F)cc3)ncn2)c1 | 26.8% | 70.1% | 58.7% | 102% | 102% | 43.7% | 55.3% |
| C[C@H]1O[C@@H](O[C@H]2CC[C@@]3(C)[C@@H](CC[C@]4(C)[C@@H]3C=C[C@]35OC[C@@]6(CCC(C)(C)C[C@H]63)[C@@H](O)C[C@]54C)[C@]2(C)CO)[C@H](O)[C@@H](O[C@@H]2O[C@H](CO)[C@@H](O)[C@H](O)[C@H]2O)[C@H]1O [Saikosaponin A] | 23.1% | 40.9% | 46.1% | 23.8% | 28.7% | 42.2% | 45% |
| Cc1coc2c1C(=O)C(=O)c1c-2ccc2c1CCCC2(C)C [Tanshinone IIA (Tanshinone B)] | 52.2% | 98.2% | 89% | 88.8% | 79.7% | 84.1% | 83.3% |
| CNC(=O)c1ccccc1Oc1nc(Nc2cc(OC)c(OC)c(OC)c2)ncc1Br | 90.6% | 52.5% | 55.3% | 8.58% | 5.16% | 11.6% | 19% |
| COc1cc(-c2cc(-c3ccc(N4CCNCC4)cc3)cnc2C)cc(OC)c1OC | 31.1% | 46.2% | 46.9% | 37.1% | 31.9% | 17.7% | 29.3% |
| O=C(O)C(=O)O.[NH-]C1CCCCC1[NH-].[Pt+2] (configuration not stated) [Oxaliplatin (Eloxatin)] | 72.8% | 22% | 62% | 56.1% | 48.2% | 23.8% | 62.9% |
| O=C(NCCN1CCOCC1)Nc1ccc(C(=O)/C=C/c2cccc(N3CCOCC3)n2)cc1 | 15.2% | 21.2% | 19.2% | 1.13% | 1.01% | 5.44% | 16.6% |
| C[C@H](CS)C(=O)N1CCC[C@H]1C(=O)O [Captopril (Capoten)] |  | 103% | 106% | 102% | 102% | 97.7% | 97.8% |
| CC1(C)CC[C@]2(C(=O)O)CC[C@]3(C)C(=CC[C@@H]4[C@@]5(C)CC[C@H](O[C@@H]6O[C@H](C(=O)O)[C@@H](O)[C@H](O[C@@H]7OC[C@@H](O)[C@H](O)[C@H]7O)[C@H]6O)C(C)(C)[C@@H]5CC[C@]43C)[C@@H]2C1 [Momordin Ic] | 88.8% | 103% | 108% | 110% | 103% | 97.2% | 96.6% |
| O=C(NC1CCNCC1)c1n[nH]cc1NC(=O)c1c(Cl)cccc1Cl | 26.4% and 27.1% | 13.2% and 15.4% | 6.7% and 6.57% | 3.09% and 4.11% | 0.56% and 0.84% | 5.65% and 5.71% | 17.9% and 18% |
| O=C(Cc1cccc(OC(F)(F)F)c1)Nc1ccc(CCCCc2nnc(NC(=O)Cc3ccccn3)s2)nn1 | 58.5% | 23.7% | 21.2% | 44.3% | 53.4% | 20.1% | 24.8% |
| COc1cccc(-c2ccc(NC(=O)C3=C(C(=O)O)CCC3)c(F)c2)c1 [Vidofludimus] | 93.2% | 115% | 120% | 114% | 108% | 112% | 112% |
| Oc1ccc2c(c1)OC[C@]1(O)Cc3cc(O)c(O)cc3[C@H]21 [Brazilin] | 85.9% | 46.3% | 11.3% | 40.4% | 45.2% | 73.2% | 77.5% |
| c1cc(-c2cnn3cc(-c4ccc(OCCN5CCCCC5)cc4)cnc23)ccn1 [Dorsomorphin (Compound C)] | 64.1% | 73.8% | 80.9% | 16.4% | 10.9% | 33.1% | 36.2% |
| CNC(=O)c1ccccc1Nc1nc(Nc2ccc(N3CCOCC3)cc2OC)ncc1Cl | 113% | 44.3% | 39.6% | 9.8% | 6.5% | 13.3% | 20.4% |
